# Source: PubChem BioAssay AID624405 (Broad Institute, 2012)
# Out of some 1,900 compounds screened, about 250 (13%) were called active. Not shown: some 4% with an inconclusive outcome.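 The calls were made as follows: active = fitted curve reaches 40% rescue activity at or below the top valid dose, in every test run; inconclusive = test runs disagree, some active and some inactive; inactive = every run misses the threshold or moves the wrong way.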 The list is a sample of the results. Potency and affinity values are given separately.
# Experiment: rescue of simvastatin-induced ATP loss – cell-based, C2C12 myotubes, ATP luminescence, cherry pick, dose response (AID 624405);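 also: myotubes are challenged with simvastatin at 10 µM to lower ATP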
# Settings: 48 h, scaled: DMSO wells 0, geranylgeraniol wells 100; series mostly up to 19.5 µM; rescue activity (ATP increase): at the top concentration
row,Structure (SMILES),rescue activity (ATP increase)
1,c1cnc2ccc(C(c3nnnn3C3CCCC3)N3CCN(c4nc5ccccc5s4)CC3)cc2c1 (centres undefined),5.08% (inactive)
2,CC(C)NC(=O)CN1C(=O)NC(CCc2ccccc2)C1=O (centres undefined),-27.9% (inactive)
3,CCCn1c2c(c(O)c(C(=O)NC)c1=O)CCCC2,32.2% (inactive)
4,C[C@H]1CN([C@@H](C)CO)S(=O)(=O)c2ccc(C#CC3CCCCC3)cc2O[C@H]1CN(C)C(=O)Cc1ccncc1,-18.7% (inactive)
5,COc1ccc(S(=O)(=O)N2CCOCC2)cc1NC(=O)CSc1ncccn1,-4.59% (inactive)
6,Cc1c(N=Cc2c(O)n(Cc3ccco3)c(=O)c3ccccc23)c(=O)n(-c2ccccc2)n1C,27.1% (inactive)
7,CCOC(=O)C1CCN(S(=O)(=O)c2nc3nc(C)cc(C)n3n2)CC1,-11.5% (inactive)
8,O=C(NNC(=O)c1ccncc1)Nc1ccc(N=Nc2ccccc2)cc1,-47.4% (inactive)
9,COc1ccc(C#Cc2ccc([C@H]3[C@H]4CN(C(=O)c5ccncc5)CCCCN4[C@H]3CO)cc2)cc1,28.5% [at 21 µM] (inactive)
10,C[C@@H]1CN([C@@H](C)CO)C(=O)c2cc(NS(=O)(=O)c3cccs3)ccc2O[C@@H]1CN(C)Cc1ccc2c(c1)OCO2,31.3% (inactive)
11,C[C@H]1CN([C@@H](C)CO)C(=O)c2cccc(NS(=O)(=O)c3cccs3)c2O[C@@H]1CN(C)C(=O)Nc1ccc(C(F)(F)F)cc1,-2.23% (inactive)
12,Cc1cccc(OCC(=O)Nc2cc(C)ccc2O)c1,23.5% (inactive)
13,Cc1ccc(-c2noc(-c3cccs3)n2)cc1,-4.64% (inactive)
14,COc1ccccc1-c1noc(-c2ccncc2)n1,8.68% (inactive)
15,Cc1ccc(C(=O)OCC(=O)Nc2ccc3c(c2)OCO3)cc1S(=O)(=O)N1CCOCC1,-31.5% (inactive)
16,CCOC(=O)C(C)n1nc(/C=C/c2ccccc2)ccc1=O (centres undefined),-17.3% (inactive)
17,C[C@@H]1CN([C@@H](C)CO)C(=O)Cc2cc(NC(=O)Cc3cn(C)c4ccccc34)ccc2O[C@H]1CN(C)Cc1ccc(Oc2ccccc2)cc1,10.6% (inactive)
18,O=C(Nc1nc2c(s1)CCCC2)c1ccc(Br)o1,-45% (inactive)
19,C[C@H](CO)N1C[C@H](C)[C@@H](CN(C)S(=O)(=O)c2cn(C)cn2)Oc2ccc(NC(=O)Nc3ccc(C(F)(F)F)cc3)cc2C1=O,17.3% (inactive)
20,C[C@H](CO)N1C[C@H](C)[C@@H](CN(C)S(=O)(=O)c2ccc(Cl)cc2)Oc2c(NC(=O)Nc3ccc(C(F)(F)F)cc3)cccc2C1=O,1.28% (inactive)
21,C[C@H](N)c1nnc(SCC(=O)c2ccc(Cl)cc2)o1,19% (inactive)
22,CC(C)CC#Cc1cnc2c(c1)C(=O)N([C@@H](C)CO)C[C@@H](C)[C@H](CN(C)S(=O)(=O)c1cccs1)O2,0.138% (inactive)
23,CCn1c(CSc2nc(C)cc(C)n2)nnc1SCC(=O)Nc1nc(-c2ccccc2)cs1,-15.7% (inactive)
24,COc1ccc(S(=O)(=O)Nc2cccc3c2O[C@H](CN(C)S(=O)(=O)c2ccc(Cl)cc2)[C@H](C)CN([C@@H](C)CO)C3=O)cc1,23% (inactive)
25,CCOc1ccccc1C(=O)n1nc(C)cc1C,26.2% (inactive)
26,CCOC(=O)Cn1c(=O)c2c(nc3n2CCN3Cc2ccccc2)n(C)c1=O,40.9% (inactive)
27,CCCCOC(=O)Cn1c(=O)c2c(nc3n2CCCCN3c2ccc(C)cc2)n(C)c1=O,-4.89% (inactive)

row,Structure (SMILES),rescue activity (ATP increase)
1,O=C1c2ccccc2C(=O)N1CCC1=CCCCC1,-38.2% (inactive)
2,C[C@@H]1CN([C@H](C)CO)C(=O)c2cccc(NS(=O)(=O)c3cccs3)c2O[C@@H]1CN(C)S(=O)(=O)c1cccs1,16.3% (inactive)
3,Fc1ccccc1OCCCN1CCOCC1,6.51% (inactive)
4,C[C@H]1CN([C@@H](C)CO)C(=O)c2cc(/C=C/c3ccccc3)cnc2O[C@@H]1CN(C)C(=O)Nc1ccccc1F,21.6% (inactive)
5,C=CCSc1nc(C)c2cc(C)cc(C)c2n1,-29.5% (inactive)
6,CC(C)(CSc1ncccn1)NS(=O)(=O)c1ccccc1,-8.32% (inactive)
7,O=S(=O)(NCc1csc(-c2cccs2)n1)c1cccc(C(F)(F)F)c1,12.9% (inactive)
8,COc1ccc(NC(=O)N(C)C[C@H]2OCCCC[C@H](C)Oc3ccc(NS(=O)(=O)c4c(C)noc4C)cc3C(=O)N([C@@H](C)CO)C[C@H]2C)cc1,6.36% (inactive)
9,Cc1cc(C)n(C(=O)c2ccc(S(=O)(=O)NCC3CCCO3)cc2)n1 (centres undefined),2.29% (inactive)
10,C[C@@H]1CN([C@@H](C)CO)C(=O)c2cccc(NC(=O)C3CCCCC3)c2O[C@H]1CN(C)S(=O)(=O)c1ccc(Cl)cc1,12.9% (inactive)
11,C[C@@H]1CCCCO[C@@H](CN(C)Cc2ccc(Cl)c(Cl)c2)[C@H](C)CN([C@@H](C)CO)C(=O)c2cc(NC(=O)Cc3ccccc3)ccc2O1,34.2% [at 21 µM] (inactive)
12,O=c1cc(CN2CCN(Cc3ccccc3)CC2)c2cc3c(cc2o1)CCC3,-1.9% (inactive)
13,Cc1sc2nc3ccc(N4CCCCC4)nn3c(=O)c2c1C,-16.1% (inactive)
14,Cc1cccn2c(=O)c3cc(C(=O)NCCC4=CCCCC4)n(C)c3nc12,-167% (inactive)
15,CN(C)C(CNC(=O)NC1CCCCC1)c1cccnc1 (centres undefined),3.47% (inactive)
16,C[C@@H]1CN([C@@H](C)CO)C(=O)c2cc(NC(=O)Nc3ccc(F)cc3)ccc2O[C@@H](C)CCCCO[C@H]1CN(C)Cc1ccncc1,18.6% [at 21 µM] (inactive)
17,COC(=O)c1cc(OC)c(OC)cc1NC(=O)Nc1cccc(C(C)=O)c1,38.3% (inactive)
18,C[C@H]1CN([C@@H](C)CO)C(=O)Cc2cc(NC(=O)Cc3ccccc3)ccc2O[C@@H]1CN(C)Cc1ccc(Oc2ccccc2)cc1,30.6% [at 21 µM] (inactive)
19,O=C(COc1cccc(C(F)(F)F)c1)Nc1ccc(S(=O)(=O)N2CCCC2)cc1,-40.5% (inactive)
20,O=C(OCCOc1ccc(Br)cc1)c1cnccn1,9.55% (inactive)
21,O=C(c1cnccn1)N1CCN(C/C=C/c2ccccc2)CC1,16.1% (inactive)
22,C[C@H]1CN([C@@H](C)CO)C(=O)c2cc(NC(=O)C3CC3)ccc2O[C@@H]1CN(C)CC1CCCCC1,7.65% [at 21 µM] (inactive)
23,C[C@H](CO)N1C[C@H](C)[C@H](CN(C)Cc2ccc(C(F)(F)F)cc2)Oc2c(NC(=O)Nc3cccc4ccccc34)cccc2C1=O,-21.9% (inactive)
24,C[C@@H]1CN([C@H](C)CO)C(=O)c2cc(NC(=O)Nc3cccc4ccccc34)ccc2O[C@@H](C)CCCCO[C@@H]1CN(C)Cc1ccc2c(c1)OCO2,-26.6% (inactive)
25,COc1ccc(NC(=O)Nc2ccc3c(c2)C(=O)N([C@@H](C)CO)C[C@H](C)[C@@H](CN(C)Cc2ccc(C(F)(F)F)cc2)OCCCC[C@H](C)O3)cc1,-29.1% (inactive)
26,C[C@@H]1CN([C@@H](C)CO)C(=O)c2cccc(NC(=O)C3CCOCC3)c2O[C@@H]1CN(C)S(=O)(=O)c1cn(C)cn1,10.6% (inactive)
27,COC(=O)[C@H]1[C@H](CO)[C@H]2Cn3c(ccc(C4=CCCCC4)c3=O)[C@H]2N1CC1CCCCC1,34.2% (inactive)
